Experimental data reported in PubChem BioAssay AID624297 (National Center for Advancing Translational Sciences (NCATS), 2012).
Out of some 340,000 compounds screened, about 6,200 (1.8%) were called active. A call without a number means that no potency is given here. Roughly 10% stayed inconclusive and do not appear here. The full list was thinned out, with actives kept by preference. Unmarked numbers belong to inactive results. The call rests on the fitted dose curve; in most records, active means well fitted activation curve with a large enough effect; inconclusive means small, poorly fitted or top-dose-only effect; inactive means no such curve, though single readings can be large or run the other way.

Assay: A quantitative high throughput screen for small molecules that induce DNA re-replication in SW480 colon adenocarcinoma cells. Further: nearly all actives have a fitted effect of over 55% in size.
Conditions: Hoechst DNA content imaging, 48 h; series mostly up to 46.1 µM
In short: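 First, 250 cells per well were seeded. Next, compound or vehicle (23 nL) was pinned in, plates sat 48 hr at 37 C. Finally Hoechst was added for 40 min before fluorescence scanning.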
Potency means the concentration at half of the fitted maximal effect.

Row | Structure (SMILES) | Potency | re-replication activation
1 | Cc1cc(C)c(C#N)c(N2CCC(C(N)=O)CC2)n1 | inactive | –
2 | CC1CCCCC12NC(=O)N(CC(=O)N1CCN(c3ccccc3)CC1)C2=O (stereo not drawn) | inactive | –
3 | O=C(COc1ccc(Cl)cc1)NCCC1=CCCCC1 | inactive | –
4 | Nc1nc(-c2sc3nc4c(cc3c2N)CCCC4)nc(N2CCOCC2)n1 | 10.3 µM (active) | –
5 | COC(=O)Cc1c(O)ccn(Cc2cccc(C(F)(F)F)c2)c1=O | inactive | –
6 | O=C(COC(=O)c1cccnc1Cl)NC(=O)NC1CCCCC1 | inactive | –
7 | c1ccc(CNc2ncnc3[nH]ncc23)cc1 | inactive | –
8 | CCOc1ccc(-n2c(O)c(/C=N/c3ccnn3Cc3ccncc3)c3ccccc3c2=O)cc1 | 20.6 µM (active) | –
9 | O=C(OCCOc1ccccc1F)c1cc(S(=O)(=O)N2CCOCC2)ccc1F | inactive | –
10 | COc1ccc(/C=C2\CCc3ccccc3C2=O)c(OC)c1OC | inactive | –
11 | O=C(NN=CC=Cc1ccccc1)C(O)C(O)C(=O)NN=CC=Cc1ccccc1 (stereo not drawn) | inactive | –
12 | O=C(Cc1ccc(NC(=O)C2CCCN(C(=O)CCc3ccccc3)C2)cc1)Nc1ccc(C(=O)N2CCOCC2)cc1 (stereo not drawn) | – | -31.4% [at 9.22 µM]
13 | COC(=O)Cc1csc(Nc2c(C)n(C)n(-c3ccccc3)c2=O)n1 | inactive | –
14 | CC12CCC(C(=O)N(c3cccc(Cl)c3)C1=O)C2(C)C (stereo not drawn) | inactive | –
15 | O=C(Cc1ccc(Cl)cc1)NC(=S)Nc1ccccc1O | inactive | –
16 | Cc1ccc(C(=O)COc2cccc(NC(=O)c3ccco3)c2)cc1 | inactive | –
17 | N#Cc1c(-c2ccc(F)cc2)cc(C2CC2)nc1SCC(=O)c1cccs1 | 11.6 µM (active) | –
18 | CCn1cc(CN2CCC(C(=O)Nc3cccc(-c4cccc(Cl)c4)c3)CC2)cn1 | 18.4 µM (active) | –
19 | COc1ccc(C(=O)N/N=C2\CCS(=O)(=O)c3ccc(F)cc32)cc1OC | 10.3 µM (active) | –
20 | Cc1cc(-c2ccc(C)c(S(=O)(=O)NC(C)Cc3ccco3)c2)on1 (stereo not drawn) | inactive | –
21 | CCc1ccc(NC(=O)Cn2nnc(C(=O)NCc3ccc(OC)cc3)c2N)cc1 | inactive | –
22 | O=C(CN1C(=O)c2ccc([N+](=O)[O-])cc2C1=O)Nc1nnc(C2CC2)s1 | inactive | –
23 | Cc1ccc(S(=O)(=O)N(CC(=O)Nc2cccc([N+](=O)[O-])c2)Cc2ccc(Cl)cc2)cc1 | 8.2 µM (active) | –
24 | Cc1cccc2cc3c(N)c(C(=O)N4CCCc5ccccc54)sc3nc12 | 5.17 µM (active) | –
25 | CC1CCC(NC(=O)C2c3ccccc3C(=O)N2Cc2ccc3c(c2)OCO3)CC1 (stereo not drawn) | inactive | –

Row | Structure (SMILES) | Potency | re-replication activation
26 | CNC[C@@H]1Oc2c(NS(C)(=O)=O)cccc2C(=O)N([C@@H](C)CO)C[C@H]1C | inactive | –
27 | Cc1nc(N2CCOCC2)nc2c1CCCC2 | inactive | –
28 | COC(=O)CC(CC(=O)OC)n1cccc1 | inactive | –
29 | O=C(NCc1ccccc1)c1cccc(NC(=O)C2CCCCC2)c1 | – | -9.55% [at 9.22 µM]
30 | O=C(OCC(=O)N1CCN(C(=O)c2ccco2)CC1)c1c(Cl)cccc1Cl | inactive | –
31 | CC(=O)c1ccc2c(c1)c1ccccc1n2CC(C)C | inactive | –
32 | CCOc1cccc(/C=N/N2C(=O)CSC2=S)c1O | inactive | –
33 | O=C(CCNC(=O)c1ccccc1)Nc1nc2ccccc2s1 | inactive | –
34 | O=c1nc(NO)ccn1C1CCCO1 (stereo not drawn) | inactive | –
35 | COc1cccc(CNc2nc(C(F)(F)F)nc3ccccc23)c1 | inactive | –
36 | COc1ccc([N+](=O)[O-])cc1NC(=O)COC(=O)/C=C/c1ccco1 | inactive | –
37 | COc1ccc(NS(=O)(=O)c2ccc(C(=O)Nc3c(C)n(C)n(-c4ccccc4)c3=O)cc2)cc1 | 6.51 µM (active) | –
38 | CCN(CC(=O)Nc1c(F)cccc1F)C(=O)Cc1cccs1 | inactive | –
39 | CCC(=O)NC(Nc1nc2ccc(C)cc2s1)(C(=O)OC)C(F)(F)F (stereo not drawn) | inactive | –
40 | CCOC(=O)C1CCCN(C(=O)C2CCN(S(=O)(=O)c3ccc(Cl)c(C(F)(F)F)c3)CC2)C1 (stereo not drawn) | inactive | –
41 | CC(=O)Nc1nonc1-c1nc2ccccc2n1Cc1ccccn1 | inactive | –
42 | CCC(=O)Nc1ccc2nc(C)n(Cc3ccccc3Cl)c(=O)c2c1 | inactive | –
43 | O=C1NC(=O)C(CCc2ccccc2)(c2ccccc2)N1 (stereo not drawn) | inactive | –
44 | O=C(NCC1(N2CCCCC2)CCCCC1)c1cccc(S(=O)(=O)Nc2ccccc2Cl)c1 | inactive | –
45 | CCCC(CNC(=O)COC(=O)C1=NNC(=O)CC1)c1ccc(Cl)cc1Cl (stereo not drawn) | inactive | –
46 | CC(C)C(=O)N1CCN(c2nc(-c3ccccc3)c3c(c2C#N)CC(C)(C)OC3)CC1 | inactive | –
47 | CC(=O)c1c(OCC(=O)N(C)C2CCCCC2)ccc2c(C)cc(=O)oc12 | inactive | –
48 | CCOc1ccc(/C=C(/C#N)c2nnc(N3CCOCC3)n2-c2ccccc2)cc1OC | inactive | –
49 | CNN/C(N=Cc1ccc([N+](=O)[O-])s1)=N\S(=O)(=O)c1cc(C)c(Cl)cc1SCc1ccccc1 | inactive | –
50 | Cc1ccc(-c2csc(C(C#N)=C(O)CN3CCN(C(=O)c4ccco4)CC3)n2)cc1 | inactive | –

Row | Structure (SMILES) | Potency | re-replication activation
51 | Cc1[nH]c(=O)c(C(=O)/C=C/c2ccccc2)c2c1CCCC2 | 20.6 µM (active) | –
52 | Cc1noc(C)c1S(=O)(=O)N(C)C[C@H]1Oc2ccc(NC(=O)C3CC3)cc2C(=O)N([C@H](C)CO)C[C@@H]1C | inactive | –
53 | CC[C@]1(C(=O)OC)[C@H]2C(=O)N(C)C(=O)[C@H]2[C@H]2CN(C)C(=NCc3ccccc3)N21 | inactive | –
54 | O=C(Nc1ccc(Sc2ccc(Br)cc2)cc1)c1ccco1 | inactive | –
55 | COc1ccc(C(=O)Nc2ncc3c(n2)-c2ccccc2CC3)cc1 | inactive | –
56 | CCCCCCCCCCOC(=O)Cn1c(COc2cccc(OC)c2)[n+](C)c2ccccc21 | inactive | –
57 | O=C(Cc1ccc([N+](=O)[O-])cc1)NCCc1ccc2c(c1)OCO2 | inactive | –
58 | COc1ccc(CCNC(=O)C(Sc2ccccn2)c2ccccc2)cc1OC (stereo not drawn) | inactive | –
59 | Cc1ccc(NC(=O)C(C)OC(=O)C2CC3CCCC(C2)C3=O)cc1S(=O)(=O)N1CCOCC1 (stereo not drawn) | inactive | –
60 | O=C(O)c1cccc(N2C(=O)Nc3ccccc3N2O)c1 | inactive | –
61 | COCC(C)n1c(SCc2ccc(C(=O)OC)o2)nc2ccccc2c1=O (stereo not drawn) | 18.4 µM (active) | –
62 | CCN1CCC(O)(/C=C/c2ccc(C)cc2)C(C(=O)/C=C/c2ccc(C)cc2)C1 (stereo not drawn) | inactive | –
63 | NC(=O)c1ccc(N2CCCC2)nc1 | inactive | –
64 | CCOc1ccccc1CNS(=O)(=O)c1cc(-c2cc(C)no2)ccc1C | inactive | –
65 | CCOC(=O)CCCCCC(=O)Nc1ccc2c(c1)CC(=O)N([C@@H](C)CO)C[C@H](C)[C@@H](CN(C)Cc1ccccc1)O2 | inactive | –
66 | Cc1ccc(/C=N/NC(=O)c2sccc2OCc2ccc(F)cc2)cc1 | 16.4 µM (active) | –
67 | Cc1cnc(NC(=O)CSc2nnc(-c3ccc(Cl)cc3Cl)n2N)s1 | inactive | –
68 | COc1ccc2c(c1)c(=Cc1ccc(N(C)C)cc1)c1cc(-c3ccccc3)[n+](C)n12 | inactive | –
69 | CCOC(=O)CC(=O)CSc1nc(-c2ccccc2)cc(-c2ccc(Cl)cc2)c1C#N | 20.6 µM (active) | –
70 | COc1ccc(C2NC(=O)N(C)C(C)=C2[N+](=O)[O-])cc1 (stereo not drawn) | inactive | –
71 | CCOC(=O)c1ccc(N/C(=N/S(=O)(=O)c2ccccc2)c2ccccc2)cc1 | 20.6 µM (active) | –
72 | COC(=O)C1=C(C)N(C)C(=S)NC1c1ccccc1 (stereo not drawn) | inactive | –
73 | Cc1noc(C)c1NC(=O)Nc1ccc2c(c1)C(=O)N([C@H](C)CO)C[C@H](C)[C@@H](CN(C)C(=O)Nc1ccccc1)O2 | inactive | –
74 | CCCCN1C(=O)/C(=C2/C=CC=CN2C)SC1=S | inactive | –
75 | CN1CCN(S(=O)(=O)c2ccc(NC(=S)NC(=O)C3CC3)cc2)CC1 | inactive | –

Row | Structure (SMILES) | Potency | re-replication activation
76 | CCc1ccc2c(c1)C1(NN=C(c3ccccc3)S1)C(=O)N2 (stereo not drawn) | 10.3 µM (active) | –
77 | Nc1nonc1-n1nnc(C(=O)N/N=C/c2ccccc2O)c1CN1CCCC1 | inactive | –
78 | CC1(C)CC(=O)C(CC(=O)N2CCC(Cc3ccccc3)CC2)C(=O)C1 | inactive | –
79 | Nc1nnc2c(C(F)(F)F)nc3ccccc3n12 | inactive | –
80 | Cc1cccc(NC(=O)c2ccc([N+](=O)[O-])o2)c1 | 3.66 µM (active) | –
81 | OCC(O)C1OCOC(C(O)CO)C1O (stereo not drawn) | inactive | –
82 | CC(=O)c1ccc(NC(=O)C(C)OC(=O)c2ccc(NS(=O)(=O)c3ccc4[nH]c(=O)[nH]c4c3)cc2)cc1 (stereo not drawn) | inactive | –
83 | COc1cc(/C=N/NC(=O)c2cc(-c3ccccc3C)nc3ccccc23)cc(OC)c1O | inactive | –
84 | O=C(c1cccnc1)N(Cc1ccccc1)C(=O)c1cccnc1 | inactive | –
85 | CN1CCN(/N=C/c2ccc(-c3ccc([N+](=O)[O-])cc3)o2)CC1 | inactive | –
86 | CC(C)NC(=O)Nc1cccc2c1O[C@@H](CN(C)S(=O)(=O)c1ccc(F)cc1)[C@@H](C)CN([C@H](C)CO)C2=O | inactive | –
87 | Cc1ccn(CC(=O)N2N=C(C(F)F)CC2(O)C(F)F)n1 (stereo not drawn) | 0.517 µM (active) | –
88 | CN(CCc1ccccc1)C(=O)c1cccc(NC(=O)Cc2ccc([N+](=O)[O-])cc2)c1 | inactive | –
89 | Oc1ccccc1N1CCN(c2ncnc3sc(-c4ccccc4)cc23)CC1 | inactive | –
90 | O=C(N/N=C\c1cc2c(cc1Cl)OCO2)c1ccc(Br)s1 | 7.31 µM (active) | –
91 | COc1ccccc1-c1nc(SC)n[nH]1 | inactive | –
92 | COc1ccc(OC)c(NC(=O)COC(=O)Cc2ccsc2)c1 | inactive | –
93 | CCc1nc(SCC(=O)NNC(=O)c2ccc(C)cc2)c2ccccc2n1 | inactive | –
94 | COc1ccc(/C=C/C(=O)Nc2ccc(C34CC5CC(CC(O)(C5)C3)C4)cc2)cc1OC | 18.4 µM (active) | –
95 | O=C(COC(=O)c1ccc(O)cc1O)c1ccc2c(c1)OCCO2 | inactive | –
96 | COc1ccccc1NC(=O)C1CCCN1S(=O)(=O)c1ccc(Cl)cc1 (stereo not drawn) | inactive | –
97 | Cc1noc(C)c1NC(=O)Nc1cccc2c1O[C@H](CN(C)C(=O)Nc1ccccc1)[C@@H](C)CN([C@H](C)CO)C2=O | inactive | –
98 | CN(C)S(=O)(=O)c1cc(C(=O)Nc2ccn(C)n2)c(Cl)cc1Cl | inactive | –
